Rab9 promoter act: activators of Rab9 promoter; hit rate 2.8% among 320,000; AID 485297; Potency, µM (doses to about 9.22 µM), most hits filed as activators; Huh7 Rab9 promoter-luciferase reporter, luminescence, 24 h; note: nearly all actives have a fitted effect of over 60% in size
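Cell-based reporter: Huh7 stable for Rab9 promoter-driven luciferase, plated in reduced-serum medium with 10% FBS at 1500 cells/well, compound-treated 24 h at 37 °C, luminescence read after 10 min reagent.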
ELG1 genotox: inducers of genotoxicity in HEK293T ELG1-luciferase cells; HEK293T ELG1-luciferase reporter, luminescence, 16 h; Potency, µM (top dose mostly 46 µM), most hits filed as activators; hit rate 1.3% among 330,000; AID 504466; note: nearly all actives have a fitted effect of over 60% in size
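Luminescence read-out: rising ELG1-luciferase signal, reflecting elevated ELG1 protein under genetic stress, flags genotoxic compounds. Cells were treated for 16 hr at 37 °C before ONE-Glo detection.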
SMN2 splice enh: enhancers of SMN2 splice variant expression. hit rate 2.8% among 210,000. Potency, µM (series often up to 46.1 µM), actives largely listed as activators. HEK293 SMN2-luciferase splicing reporter, luminescence, 30-36 h; note: nearly all actives have a fitted effect of over 55% in size
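qHTS luciferase splicing reporter: luminescence rises when SMN2 exon 7 is included in transfected HEK293 cells. Compound exposure lasted 30-36 h at 37C, with 4.5 mM final sodium butyrate as control, followed by a ONE-Glo read.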
FLuc modulator: inhibits or activates purified firefly luciferase, miR-21 counter-screen. Potency, µM (doses to about 57.5 µM), hits mostly inhibitors. AID 588342. hit rate 6.9% among 360,000. purified FLuc, Km substrates, luminescence inhibition. P08659; note: nearly all actives have a fitted effect of over 55% in size
Target sequence (P08659 whole entry, looked up): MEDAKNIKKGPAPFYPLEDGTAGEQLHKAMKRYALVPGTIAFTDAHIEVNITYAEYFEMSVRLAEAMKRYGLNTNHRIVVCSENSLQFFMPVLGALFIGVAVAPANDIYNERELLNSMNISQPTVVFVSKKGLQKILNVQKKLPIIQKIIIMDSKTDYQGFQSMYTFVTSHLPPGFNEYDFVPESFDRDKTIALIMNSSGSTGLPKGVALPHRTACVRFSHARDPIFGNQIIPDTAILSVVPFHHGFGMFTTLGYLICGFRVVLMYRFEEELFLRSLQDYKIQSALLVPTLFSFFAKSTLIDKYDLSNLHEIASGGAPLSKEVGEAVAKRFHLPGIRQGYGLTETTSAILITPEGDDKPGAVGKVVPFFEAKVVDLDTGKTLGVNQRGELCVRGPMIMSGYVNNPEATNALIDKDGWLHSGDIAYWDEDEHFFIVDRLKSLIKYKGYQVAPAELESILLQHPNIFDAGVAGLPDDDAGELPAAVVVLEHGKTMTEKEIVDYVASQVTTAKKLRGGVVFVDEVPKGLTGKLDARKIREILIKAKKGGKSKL
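Biochemical qHTS of compounds, final roughly 60 µM downward over six points, against 10 nM purified firefly luciferase using Km concentrations of substrates (10 uM D-luciferin, 10 uM ATP) in Tris acetate pH 7.5 buffer; luminescence output.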
ELG1 DNA repair: inhibitors of ELG1-dependent DNA repair in HEK293T cells; Potency, µM (highest dose often 46.1 µM), hits mostly inhibitors; hit rate 2.3% among 330,000; HEK293T ELG1-luciferase reporter, luminescence, 16 h; DNA damage induced by 5-fluorouridine; AID 504467; note: nearly all actives have a fitted effect of over 55% in size
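DMSO vehicle served as the neutral condition. Each well held 2,000 cells given 5-fluorouridine plus compound; after 16 hr at 37 °C/5% CO2, ONE-Glo was added and luciferase measured 30 min later.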
NPC1 prom act: activators of NPC1 promoter; Huh7 NPC1 promoter luciferase reporter, 24 h; Potency, µM (doses to about 9.22 µM), actives largely listed as activators; hit rate 2.4% among 320,000; note: nearly all actives have a fitted effect of over 60% in size
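Stable NPC1-promoter luciferase Huh7 line; cpd (DMSO) 24 h, 37 °C, 5% CO2; Amplite luciferase reagent 10 min RT; luminescence readout. qHTS format.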
Numbers stand for hits; . = inactive; ? = inconclusive; / = no result given; [ ] = dose if it differs, or a comment. A selection: hits, their analogues and other compounds. The true share with any hit is near 9.3%. Calls come from the whole dose curve; as a rule, active = well fitted curve in the direction sought with a large enough effect; inconclusive = small, poorly fitted or top-dose-only effect, or another doubt; inactive = no such curve, though single readings can be large; an effect the other way counts as inactive or inconclusive.

SMILES | Rab9 promoter act | ELG1 genotox | SMN2 splice enh | FLuc modulator | ELG1 DNA repair | NPC1 prom act
CCn1nc(C(=O)N[C@@H](CCSC)c2nc3ccccc3[nH]2)c2ccccc2c1=O | . | . | . | 11µM | . | .
O=C(Nc1ncccc1Cl)c1cc2ccccc2o1 | 1.6µM | 7.3µM | / | 5.4µM | ? | 2µM
c1ccc(CSc2ccc(-c3cccs3)nn2)nc1 | 2.2µM | . | 16µM | 24µM | ? | 3.5µM
COc1ccc(CNC(=O)CN2C(=O)CCn3nc(-c4cn(C)c5ccccc45)cc32)cc1 | / | / | / | . | / | /
COc1ccc(CN(C)C(=O)COC(=O)c2c(C)nn(-c3ccc(F)cc3)c2Cl)cc1 | . | . | / | . | 13µM | .
Fc1ccc(N/N=C/C=C/c2ccccc2)c(F)c1 | ? | ? | ? | 27µM | ? | ?
O=C(COc1ccc(Cl)cc1)Nc1cccc(-c2ccc(N3CCOCC3)nn2)c1 | 1.6µM | 2.1µM | / | 1.3µM | ? | 3.2µM
Cn1cnc(S(=O)(=O)N2CCc3ccccc32)c1 | . | . | . | . | . | .
Cc1cc(C)nc(N(C#N)S(=O)(=O)c2ccc(Br)cc2)n1 | . | . | . | . | . | .
O=C(NNC(=S)Nc1ccccc1Cl)c1ccccc1 | 1.6µM | ? | / | 13µM | ? | 2.5µM
Cc1ccc(-c2nc3ccccc3[nH]2)cc1NC(=O)/C=C/c1ccco1 | ? | . | . | 8.49µM | ? | .
COc1ccccc1N/C=C1/Sc2cc(Cl)ccc2NC1=O | . | . | . | . | . | .
O=C(Nc1cccc(-c2ccc(N3CCOCC3)nn2)c1)c1ccc(Cl)cc1 | ? | ? | / | 2.1µM | ? | ?
COc1ccc(-c2oc(NC(=O)CSc3nncn3C)c(C#N)c2-c2ccc(OC)cc2)cc1 | . | . | . | . | 18µM | .
CCOc1ccccc1N(CC(=O)Nc1ccccc1F)S(=O)(=O)c1ccccc1 | . | . | / | . | . | .
CCCCCCCn1ccc(=N)cc1 | . | . | . | . | ? | .
Cc1cc(C)nc(NS(=O)(=O)c2ccc(NC(=O)COc3ccc(C(C)(C)C)cc3)cc2)n1 | / | / | . | 11µM | / | /
O=C(COc1ccc(-c2ccccc2)cc1)N/N=C/c1cc(O)ccc1Br | . | . | .[1.84 µM] | 10.7µM | . | .
c1ccc(-n2ncc3c(N4CCCCC4)ncnc32)cc1 | ? | 0.46µM | . | 0.27µM | ? | 0.32µM
O=[N+]([O-])c1cccc(C2=NC(c3ccccc3)CO2)c1 (centres undefined) | ? | ? | . | 27µM | ? | ?
Cc1ccc(C(=O)Nc2cc3c(oc2=O)CCCC3=O)cc1 | ? | ? | . | 21µM | ? | ?
CC1CN(C(=O)c2cc(Br)c(Br)s2)CC(C)O1 (centres undefined) | . | . | / | . | . | .
CCc1ccc(-c2csc(NC(=O)C3=COCCO3)n2)cc1 | 0.79µM | ? | / | 8.5µM | ? | 0.89µM
Oc1ccc(Nc2nc(-c3ccc(O)cc3)cs2)cc1 | . | 8.2µM | 22µM | 7.6µM | ? | .
CCOC(=O)C1CCN(c2ncnc3c(C)csc23)CC1 | ? | ? | / | 10.7µM | ? | .
SMILES | Rab9 promoter act | ELG1 genotox | SMN2 splice enh | FLuc modulator | ELG1 DNA repair | NPC1 prom act
CCn1c(SCC(=O)Nc2cccc(OC)c2)nc2ccccc2c1=O | . | . | / | . | 23.1µM | .
COc1ccc(/C=N/N2CCN(c3ccccc3OC)CC2)cc1Br | . | . | / | 15µM | ? | .
CN(C)c1cc(O)c(C(=S)Nc2ccccc2)c(N(C)C)c1 | . | . | . | 24µM | . | .
Clc1ccc(-c2c[n+](Cc3ccc(Cl)c(Cl)c3)c3n2CCC3)cc1 | . | . | . | . | . | .
O=c1cc(-c2ccccc2)[nH]c2nc3ccccc3n12 | 2µM | 2.3µM | 4µM | 0.95µM | ? | 3.5µM
O=C(Nc1cnc2sccn2c1=O)c1ccccc1Cl | ? | 18.4µM | . | 15.1µM | ? | 1.58µM
S=C(Nc1ccccc1)N1CCCCCC1 | . | . | . | . | ? | .
CS(=O)(=O)N(CC(=O)NCc1ccncc1)c1cc(Cl)ccc1Cl | . | . | / | . | . | .
O=C(O)c1ccc(Cl)c(S(=O)(=O)N2CCC(Cc3ccccc3)CC2)c1 | . | . | / | . | . | .
Cc1ccc(OCc2cn3cccnc3n2)cc1 | 2.8µM | 18µM | 8.9µM | 21µM | ? | 3.5µM
CCCNC(=O)C(Cc1ccc(I)cc1)NC(=O)c1ccc2ccccc2n1 (centres undefined) | . | . | / | . | ? | .
Cc1onc(-c2c(Cl)cccc2Cl)c1C(=O)Nc1ccc2c(c1)OCCO2 | . | . | . | . | . | .
Cc1nc2nc(NC(=O)c3cccc(Cl)c3)[nH]n2c(=O)c1Cc1ccccc1 | / | / | . | ? | / | /
CCC(=O)OC1(C)C(=O)C2=COC(c3ccc(OC)cc3)=CC2=C(Br)C1=O (centres undefined) | . | . | . | . | ? | .
Clc1nc(Oc2ccccc2)nc(-c2cn(-c3ccccc3)c3ccccc23)n1 | . | . | / | . | . | .
CCOC(=O)C1(CCCc2ccccc2)CCN(C(=O)CN2C(=O)CSC2=O)CC1 | . | . | / | . | 12µM | .
Cc1ccccc1-n1c(C)cc(/C=N/NC(=O)c2ccncc2)c1C | . | . | . | 3.79µM | ? | .
Cc1cccc(Nc2nc(-c3ccc(O)c(O)c3)cs2)n1 | . | ? | / | 21µM | ? | .
Cc1cc(C)c(NC(=O)c2ncoc2-c2ccco2)c(C)c1 | / | / | / | . | / | /
CN(c1ccccc1)S(=O)(=O)c1ccc(C(=O)Nc2nnc(C3CC3)o2)cc1 | . | . | . | . | 10µM | .
CCc1c(C(=O)Nc2ccc(C)c(C)c2)[nH]c(C)c1C(C)=O | 3.2µM | ? | / | 15µM | ? | ?
O=C(OCc1nnc(-c2ccccc2)o1)c1ccc(Cl)cc1 | . | . | . | . | . | .
CN(C)S(=O)(=O)c1cccc(NC(=S)N/N=C/C(c2ccccc2)c2ccccc2)c1 | . | . | . | . | . | .
NC(=O)CC(NC(=O)c1ccccc1)c1ccc(NCCOc2ccccc2)c([N+](=O)[O-])c1 (centres undefined) | . | . | / | . | . | .
O=C(Cn1c(SCc2ccccc2F)nc2cccnc21)Nc1ccc(F)c(Cl)c1 | / | / | / | 27µM | / | /
SMILES | Rab9 promoter act | ELG1 genotox | SMN2 splice enh | FLuc modulator | ELG1 DNA repair | NPC1 prom act
CCCn1c2ccccc2c2cn[nH]c(=O)c21 | . | . | / | . | ? | .
Cc1ccc(-c2nc3ccccc3[nH]2)cc1NC(=S)NC(=O)c1ccccc1Br | . | . | . | 5.36µM | ? | .
Cn1cccc1C(=O)OCC(=O)NCc1ccc2c(c1)OCO2 | . | . | / | / | ? | .
CCCNC(=O)c1ccccc1NC(=O)c1ccc2c(c1)NC(=O)C(C)S2 (centres undefined) | . | . | / | . | ? | .
Cc1cc(C)c2[nH]c(C(=O)Nc3ccc4c(c3)OCO4)cc2c1 | ? | . | / | 12µM | . | ?
Cn1cccc1C(=O)NC(=O)COC(=O)CC12CC3CC(CC(Br)(C3)C1)C2 | . | . | . | . | ? | .
COc1ccccc1Oc1cn[nH]c1-c1ccc(OCC(=O)NN)cc1O | . | . | / | . | . | .
O=C(NCc1cccnc1)C1CCN(c2ccc(S(=O)(=O)N3CCOCC3)cc2Cl)CC1 | . | . | / | . | 16µM | .
Cc1noc(NS(=O)(=O)c2ccc(N/C=C\C(=O)c3cccc4ccccc34)cc2)c1C | . | . | . | 13.5µM | ? | .
